PubChem BioAssay (EPA / NIEHS)
Active and inactive are the calls of the source. How the source made its calls: active means hit-call score of the fitted dose curve at least 0.9, where 1 is the maximum; inactive means score below 0.9.

Columns and labels:
Conditions in all cases: mRNA level, 48 h; actives raise or lower the signal
[1] = read-out: Keratin 19 (KRT19), KRT19 (gene 3880); assay: LTEA_HepaRG_KRT19: Life Technologies and Expression Analysis (LTEA) Assay for Keratin 19 (KRT19) using HepaRG (AID 2283512)
Summary of the method: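 Differentiated human HepaRG cells, plated 48 h, were exposed in duplicate for 48 h in serum-free induction medium to eight half-log concentrations up to 100 uM in 0.5% DMSO. KRT19 mRNA was quantified by qRT-PCR, normalized to ACTB, GAPDH and POLR2A, and fitted bidirectionally versus DMSO.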

[2] = read-out: JUN Transcription Factor, JUN (gene 3725); assay: LTEA_HepaRG_JUN: Life Technologies and Expression Analysis (LTEA) Assay for JUN Transcription Factor using HepaRG (AID 2283513)
Summary of the method: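 Gene-expression endpoint: JUN mRNA (qRT-PCR, normalized to three reference genes) in HepaRG cultures treated 48 h with chemicals, duplicate wells, 100 uM maximum with half-log dilutions; bidirectional fitting relative to 0.5% DMSO.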

[3] = read-out: Lipase C (LIPC), LIPC (gene 3990); assay: LTEA_HepaRG_LIPC: Life Technologies and Expression Analysis (LTEA) Assay for Lipase C (LIPC) using HepaRG (AID 2283514)
Summary of the method: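 LIPC expression was quantified by qRT-PCR against three housekeeping genes (ACTB, GAPDH, POLR2A). Differentiated human HepaRG cells received eight half-log doses (top 100 uM, 0.5% DMSO) in duplicate for 48 h; fitting bidirectional relative to DMSO.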

[4] = read-out: Lipoprotein lipase (LPL), LPL (gene 4023); assay: LTEA_HepaRG_LPL: Life Technologies and Expression Analysis (LTEA) Assay for Lipoprotein lipase (LPL) using HepaRG (AID 2283515)
Summary of the method: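 LPL transcript levels quantified by TaqMan qRT-PCR against three housekeeping genes after 48 h chemical treatment of HepaRG cells. Eight-point half-log series from 100 uM in 0.5% DMSO, tested in duplicate; bidirectional fitting versus vehicle.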

[5] = read-out: matrix metalloproteinase-10 (MMP10), MMP10 (gene 4319); assay: LTEA_HepaRG_MMP10: Life Technologies and Expression Analysis (LTEA) Assay for matrix metalloproteinase-10 (MMP10) using HepaRG (AID 2283517)
Summary of the method: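 Expression measured by TaqMan qRT-PCR with ACTB/GAPDH/POLR2A normalisation after 48 h chemical exposure of HepaRG cells. Eight half-log concentrations, top 100 uM, 0.5% DMSO vehicle, duplicates; gain or loss fitted against vehicle.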

[6] = read-out: matrix metalloproteinase-3 (MMP3), MMP3 (gene 4314); assay: LTEA_HepaRG_MMP3: Life Technologies and Expression Analysis (LTEA) Assay for matrix metalloproteinase-3 (MMP3) using HepaRG (AID 2283519)
Summary of the method: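 Fluidigm-based TaqMan qRT-PCR, normalized to ACTB, GAPDH and POLR2A and fitted bidirectionally versus 0.5% DMSO, measured transcript levels. Treatment: duplicate 48 h exposures of HepaRG cells, ~100,000/well, to eight half-log concentrations topping at 100 uM.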

[7] = read-out: Paternally Expressed 10 (PEG10), PEG10 (gene 23089); assay: LTEA_HepaRG_PEG10: Life Technologies and Expression Analysis (LTEA) Assay for Paternally Expressed 10 (PEG10) using HepaRG (AID 2283520)
Summary of the method: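 After 48 h exposure of differentiated HepaRG cells (0.5% DMSO vehicle, eight concentrations up to 100 uM, duplicates), PEG10 mRNA was measured by TaqMan qRT-PCR. Values were normalised to endogenous control genes and analysed bidirectionally against vehicle.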

[8] = read-out: Protein phosphatase 2A (PPP2R4), PTPA (gene 5524); assay: LTEA_HepaRG_PPP2R4: Life Technologies and Expression Analysis (LTEA) Assay for Protein phosphatase 2A (PPP2R4) using HepaRG (AID 2283522)
Summary of the method: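 Using HepaRG cultures maintained in 0.5% DMSO, chemicals are tested 48 h at up to 100 uM in duplicate. Induction or suppression of PPP2R4 mRNA, measured by qRT-PCR, is fitted bidirectionally against the vehicle baseline.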

[9] = read-out: Phosphatase and tensin (PTEN), PTEN (gene 5728); assay: LTEA_HepaRG_PTEN: Life Technologies and Expression Analysis (LTEA) Assay for Phosphatase and tensin (PTEN) using HepaRG (AID 2283523)
Summary of the method: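 Read-out: TaqMan qRT-PCR of PTEN transcript, normalized to three housekeeping genes, fitted in both directions against 0.5% DMSO. Differentiated human HepaRG cultures received chemicals for 48 h, eight-point half-log series topping at 100 uM.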

[10] = read-out: solute carrier (SLC22A1), SLC22A1 (gene 6580); assay: LTEA_HepaRG_SLC22A1: Life Technologies and Expression Analysis (LTEA) Assay for solute carrier (SLC22A1) using HepaRG (AID 2283524)
Summary of the method: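 Transcript level of SLC22A1 quantified by qRT-PCR (normalized to three housekeeping genes) after 48 h chemical exposure of HepaRG cells, eight concentrations up to 100 µM, half-log steps, 0.5% DMSO vehicle. Gain or loss relative to DMSO fitted bidirectionally.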

[11] = read-out: Pyruvate Dehydrogenase Kinase 4 (PDK4), PDK4 (gene 5166); assay: LTEA_HepaRG_PDK4: Life Technologies and Expression Analysis (LTEA) Assay for Pyruvate Dehydrogenase Kinase 4 (PDK4) using HepaRG (AID 2283525)
Summary of the method: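 Readout is qRT-PCR of PDK4 transcript, normalized to three housekeeping genes, with bidirectional fitting against 0.5% DMSO vehicle. Differentiated HepaRG cells were treated 48 h in serum-free induction medium, duplicate wells, eight-point half-log series topping at 100 uM.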

[12] = read-out: NAD(P)H dehydrogenase [quinone] 1 (NQO1), NQO1 (gene 1728); assay: LTEA_HepaRG_NQO1: Life Technologies and Expression Analysis (LTEA) Assay for NAD(P)H dehydrogenase [quinone] 1 (NQO1) using HepaRG (AID 2283526)
Summary of the method: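 In this assay, gene expression is read by qRT-PCR after 48 h exposure of HepaRG cells to eight concentrations (max 100 uM, half-log) in 0.5% DMSO. Each chemical runs in duplicate, and activity is scored relative to vehicle.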

[13] = read-out: Nuclear factor erythroid 2-related factor 2 (Homo sapiens) (UniProt Q16236); assay: LTEA_HepaRG_NFE2L2: Life Technologies and Expression Analysis (LTEA) Assay for Nuclear factor erythroid 2-related factor 2 (NFE2L2) Transcription Factor using HepaRG (AID 2283527);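 further: TaqMan qRT-PCR transcript level normalised to ACTB GAPDH and POLR2A housekeeping genes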
Summary of the method: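 NFE2L2 transcript level was read by qRT-PCR (housekeeping ACTB/GAPDH/POLR2A normalisation) after 48 h chemical treatment of HepaRG in serum-free induction medium. Duplicate 8-point half-log curves, top 100 uM, 0.5% DMSO vehicle; up- or down-regulation fitted against vehicle.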

[14] = read-out: succinate dehydrogenase complex iron sulfur subunit B (SDHB), SDHB (gene 6390); assay: LTEA_HepaRG_SDHB: Life Technologies and Expression Analysis (LTEA) Assay for succinate dehydrogenase complex iron sulfur subunit B (SDHB) using HepaRG (AID 2283528)
Summary of the method: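 HepaRG, 48 h exposure, 8-pt half-log series from 100 uM in 0.5% DMSO, duplicates. Readout: SDHB mRNA by Fluidigm qRT-PCR vs housekeeping genes; bidirectional fit relative to DMSO.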

[15] = read-out: Signal transducer and activator of transcription 3 (Homo sapiens) (UniProt P40763); assay: LTEA_HepaRG_STAT3: Life Technologies and Expression Analysis (LTEA) Assay for Signal transducer and activator of transcription (STAT3) using HepaRG (AID 2283529)
Summary of the method: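 STAT3 transcript quantified by qRT-PCR against three housekeeping genes (ACTB, GAPDH, POLR2A), fitted both directions relative to DMSO. HepaRG cultures exposed 48 h to eight half-log concentrations, top 100 uM, 0.5% DMSO, serum-free induction medium.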

[16] = read-out: solute carrier (SLCO1B1), SLCO1B1 (gene 10599); assay: LTEA_HepaRG_SLCO1B1: Life Technologies and Expression Analysis (LTEA) Assay for solute carrier (SLCO1B1) using HepaRG (AID 2283530)
Summary of the method: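 Differentiated human HepaRG cells, plated 48 h, switched to serum-free induction medium and exposed in duplicate for 48 h to 8 half-log concentrations (top 100 uM) in 0.5% DMSO. SLCO1B1 mRNA by TaqMan qRT-PCR, normalized to ACTB/GAPDH/POLR2A.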

[17] = read-out: sulfotransferase 2A1 (SULT2A1), SULT2A1 (gene 6822); assay: LTEA_HepaRG_SULT2A1: Life Technologies and Expression Analysis (LTEA) Assay for sulfotransferase 2A1 (SULT2A1) using HepaRG (AID 2283531)
Summary of the method: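 Differentiated human HepaRG cells in serum-free induction medium were exposed for 48 h to eight half-log concentrations (top 100 uM, 0.5% DMSO). SULT2A1 mRNA was measured by qRT-PCR, normalized to ACTB, GAPDH and POLR2A, and fitted bidirectionally against DMSO.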

[18] = read-out: Transforming Growth Factor (TGFA), TGFA (gene 7039); assay: LTEA_HepaRG_TGFA: Life Technologies and Expression Analysis (LTEA) Assay for Transforming Growth Factor (TGFA) using HepaRG (AID 2283532)
Summary of the method: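 TGFA transcript quantified by qRT-PCR (Fluidigm arrays) against three housekeeping genes, after 48 hours chemical treatment of HepaRG cells. Top concentration 100 uM with half-log dilutions, 8 points, duplicates, 0.5% DMSO.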

[19] = read-out: Transforming Growth Factor (TGFB1), TGFB1 (gene 7040); assay: LTEA_HepaRG_TGFB1: Life Technologies and Expression Analysis (LTEA) Assay for Transforming Growth Factor (TGFB1) Transporter using HepaRG (AID 2283533)
Summary of the method: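 Differentiated human HepaRG cells in serum-free induction medium were exposed in duplicate for 48 h to eight concentrations (top 100 uM, half-log steps, 0.5% DMSO). TGFB1 mRNA was quantified by qRT-PCR, normalized to ACTB, GAPDH, POLR2A, and fitted bidirectionally against DMSO.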

[20] = read-out: Nuclear factor NF-kappa-B p105 subunit (Homo sapiens) (UniProt P19838); assay: LTEA_HepaRG_NFKB1: Life Technologies and Expression Analysis (LTEA) Assay for Nuclear Factor Kappa B Subunit 1 (NFKB1) using HepaRG (AID 2283521)
Summary of the method: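 Differentiated human HepaRG cells were exposed for 48 h in serum-free induction medium to eight concentrations (top 100 uM, half-log steps, 0.5% DMSO), in duplicate. NFKB1 mRNA was measured by TaqMan qRT-PCR, normalized to ACTB/GAPDH/POLR2A, and fitted bidirectionally against DMSO.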

Measured: outcome

Signal transducer and activator of transcription 3 (Homo sapiens), sequence (P40763 whole entry, looked up): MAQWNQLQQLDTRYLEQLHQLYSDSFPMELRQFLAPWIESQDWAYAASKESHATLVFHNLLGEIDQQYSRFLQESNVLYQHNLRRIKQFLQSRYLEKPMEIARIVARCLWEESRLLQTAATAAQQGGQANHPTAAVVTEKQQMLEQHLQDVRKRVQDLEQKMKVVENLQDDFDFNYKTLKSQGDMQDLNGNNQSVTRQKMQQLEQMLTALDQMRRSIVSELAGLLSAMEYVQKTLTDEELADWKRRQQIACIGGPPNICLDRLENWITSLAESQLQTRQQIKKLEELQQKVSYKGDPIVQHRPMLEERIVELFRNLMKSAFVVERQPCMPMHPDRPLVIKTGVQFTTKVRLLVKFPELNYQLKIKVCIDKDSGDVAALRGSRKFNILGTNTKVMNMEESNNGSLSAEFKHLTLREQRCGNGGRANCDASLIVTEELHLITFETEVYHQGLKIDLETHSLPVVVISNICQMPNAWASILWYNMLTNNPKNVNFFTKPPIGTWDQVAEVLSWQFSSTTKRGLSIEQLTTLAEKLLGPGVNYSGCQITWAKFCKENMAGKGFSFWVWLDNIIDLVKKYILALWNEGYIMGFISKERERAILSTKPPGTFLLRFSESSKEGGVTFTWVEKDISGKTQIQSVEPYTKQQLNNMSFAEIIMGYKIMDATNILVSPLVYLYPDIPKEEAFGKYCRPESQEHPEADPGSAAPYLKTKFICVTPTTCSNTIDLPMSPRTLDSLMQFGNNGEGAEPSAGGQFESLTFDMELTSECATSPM
Nuclear factor erythroid 2-related factor 2 (Homo sapiens), sequence (Q16236 whole entry, looked up): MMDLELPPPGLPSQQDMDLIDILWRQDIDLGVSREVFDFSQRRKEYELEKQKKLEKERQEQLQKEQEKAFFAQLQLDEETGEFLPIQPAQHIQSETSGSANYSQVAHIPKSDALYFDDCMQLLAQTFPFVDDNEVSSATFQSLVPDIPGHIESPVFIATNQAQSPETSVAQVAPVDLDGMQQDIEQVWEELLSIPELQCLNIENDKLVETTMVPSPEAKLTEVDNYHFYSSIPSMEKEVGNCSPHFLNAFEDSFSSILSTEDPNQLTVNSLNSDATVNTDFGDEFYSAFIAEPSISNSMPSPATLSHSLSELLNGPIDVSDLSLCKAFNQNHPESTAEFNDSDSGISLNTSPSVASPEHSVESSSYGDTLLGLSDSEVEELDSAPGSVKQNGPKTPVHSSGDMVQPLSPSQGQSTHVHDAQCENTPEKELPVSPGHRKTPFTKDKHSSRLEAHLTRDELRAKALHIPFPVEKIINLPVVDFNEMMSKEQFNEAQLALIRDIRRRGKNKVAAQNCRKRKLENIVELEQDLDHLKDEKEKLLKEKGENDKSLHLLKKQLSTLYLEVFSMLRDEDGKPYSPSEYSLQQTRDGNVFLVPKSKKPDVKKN
Nuclear factor NF-kappa-B p105 subunit (Homo sapiens), sequence (P19838 whole entry, looked up): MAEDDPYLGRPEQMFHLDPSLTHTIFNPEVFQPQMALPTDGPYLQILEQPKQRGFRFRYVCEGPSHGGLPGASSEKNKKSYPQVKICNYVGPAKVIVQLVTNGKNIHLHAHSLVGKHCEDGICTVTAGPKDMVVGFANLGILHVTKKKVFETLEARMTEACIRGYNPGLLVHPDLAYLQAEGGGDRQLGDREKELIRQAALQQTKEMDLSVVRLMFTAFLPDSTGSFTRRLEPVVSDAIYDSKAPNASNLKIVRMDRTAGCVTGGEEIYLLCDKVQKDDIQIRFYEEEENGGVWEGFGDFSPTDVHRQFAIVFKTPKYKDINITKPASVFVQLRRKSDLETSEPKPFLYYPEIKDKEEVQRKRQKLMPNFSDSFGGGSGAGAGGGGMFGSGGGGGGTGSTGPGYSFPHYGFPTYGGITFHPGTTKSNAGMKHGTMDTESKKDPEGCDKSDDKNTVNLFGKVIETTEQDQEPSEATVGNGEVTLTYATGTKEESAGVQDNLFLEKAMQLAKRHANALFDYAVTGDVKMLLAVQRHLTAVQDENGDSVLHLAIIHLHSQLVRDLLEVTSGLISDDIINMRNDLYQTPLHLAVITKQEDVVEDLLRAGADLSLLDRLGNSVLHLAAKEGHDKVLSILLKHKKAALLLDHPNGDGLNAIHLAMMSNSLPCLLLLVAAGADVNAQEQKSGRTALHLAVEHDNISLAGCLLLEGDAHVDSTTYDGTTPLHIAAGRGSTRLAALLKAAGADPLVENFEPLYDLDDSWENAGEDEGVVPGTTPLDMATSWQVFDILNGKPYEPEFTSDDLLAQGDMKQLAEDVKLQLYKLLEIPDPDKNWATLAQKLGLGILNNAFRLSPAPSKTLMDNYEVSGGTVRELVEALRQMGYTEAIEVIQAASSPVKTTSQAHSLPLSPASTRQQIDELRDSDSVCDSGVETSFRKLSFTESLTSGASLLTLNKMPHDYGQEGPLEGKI

COc1ccccc1N
inactive: [1] | [2] | [3] | [4] | [5] | [6] | [7] | [8] | [9] | [10] | [11] | [12] | [13] | [14] | [15] | [16] | [17] | [18] | [19]

Cc1cc(C)cc(C)c1
inactive: [1] | [2] | [3] | [4] | [5] | [6] | [7] | [20] | [8] | [9] | [10] | [11] | [12] | [13] | [14] | [15] | [16] | [17] | [18] | [19]

OCCN(CCO)CCO
inactive: [1] | [2] | [3] | [4] | [5] | [6] | [7] | [20] | [8] | [9] | [10] | [11] | [12] | [13] | [14] | [15] | [16] | [17] | [18] | [19]
